# Test system: T1, DLK
# T1 construct: gene MAP3K12
# Conditions: concentration: 1 μM, replicates: in singlicate; n = 1
# 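Note: KINOMEscan kinase panel screen.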
row,SMILES,%Inh [%]
1,COc1cc2ncnc(Nc3cccc(Br)c3)c2cc1OC.Cl [GI230329],39
2,CS(=O)(=O)CCNCc1nc(-c2ccc3ncnc(Nc4ccc(OCc5ccccc5)c(Cl)c4)c3c2)cs1.Cl [GW582764],50
3,COc1ccc2cc(-c3nc(-c4ccccc4C(C)C)[nH]c3-c3ccncc3)ccc2c1 [SB-660566],18
4,COc1ccc(Nc2nccc(N3CCC(NC(=O)C(C)c4ccc(Cl)cc4)CC3)n2)cc1 (centres unmarked) [GSK1379812],0
5,Cc1ccccc1-c1cc(-c2c[nH]nc2-c2ccccn2)ccn1 [GW680061],32
6,CC[C@@H]1CO[C@H](C(=O)Nc2ccccc2)CN1c1cc(-c2ccc3c(N)n[nH]c3c2)nc(NC)n1 [GSK2376236],0
7,O=C1NC(=O)C(c2ccc(Cl)cc2)=C1Nc1cccc(Cl)c1 [SB-317651],16
8,Cc1c(Cn2c3ccccc3n3c(=O)cc(N4CCOCC4)nc23)cccc1C(F)(F)F [GSK2306394],0
9,Cc1ccc(NC(=O)Nc2ccccc2F)cc1-c1ccc(C(=O)Nc2ccncc2)cc1 [GSK1398477],0
10,O=c1cc(N2CCOCC2)nc2n(Cc3cccc(Cl)c3Cl)c3ccccc3n12 [GSK2299009],0
11,CC(=O)c1c(C)c2cnc(Nc3ccn(C)n3)nc2n(C2CCCC2)c1=O,64
12,COc1cccc(CNC(=O)NC2CCN(c3ccnc(Nc4ccc(F)cc4)n3)C2)c1 (centres unmarked) [GSK1379723],0
13,CC(=O)c1c(C)c2cnc(Nc3ccc(N4CCNCC4)cn3)nc2n(C2CCCC2)c1=O,0
14,COc1cccc(C2=C(Nc3cc(Cl)c(O)c(Cl)c3)C(=O)NC2=O)c1 [SB-390767],0
15,Cc1ccccc1Cn1ccn2c(=O)cc(N3CCOCC3)nc12 [GSK2269905],0
16,Fc1ccc(-c2nn3cccc(F)c3c2-c2ccncc2)cc1 [GW475620],15
17,Cc1nccc(-c2c(-c3ccc(F)cc3)ncn2CCCN2CCOCC2)n1.Cl [SB-282975],0
18,Cc1cccc2c(-c3ccncn3)c(-c3ccc(F)cc3)nn12 [GW515532],25
19,COc1ccc(Nc2nccc(NCCNC(=O)Nc3cc(C)ccc3C)n2)cc1 [GSK1379899],10

row,SMILES,%Inh [%]
1,Nc1nccc(-c2c(-c3ccc(F)cc3)ncn2C2CCN(Cc3ccccc3)CC2)n1 [SB-219980],0
2,CS(=O)(=O)Cc1ccc(Nc2nccc(-c3c(-c4cccc(NC(=O)C5CCCCC5)c4)nn4ncccc34)n2)cc1 [GSK350559],41
3,Cc1ccc(NC(=O)Nc2ccc(Cl)c(C(F)(F)F)c2)cc1-c1ccc(C(=O)Nc2ccncc2)cc1 [GSK1398470],0
4,O=c1cc(N2CCOCC2)nc2n(Cc3ccccc3F)ccn12 [GSK2297428],0
5,O=C(Nc1n[nH]c2nc(-c3ccco3)c(Br)cc12)C1CCN(Cc2ccccc2)C1.O=C(O)[C@H](O)[C@@H](O)C(=O)O (centres unmarked) [SB-742034],0
6,CCn1c(-c2c(N)noc2C)nc2cnccc21 [SB-737856],41
7,Cn1cnc2c(N)ncnc21 [SKF-97623],6
8,O=C(Nc1n[nH]c2cc(-c3ccsc3)ccc12)C1CC1 [SB-732932],0
9,CN1c2ccc(-c3ccc(C(N)=O)cc3)cc2-c2[nH]ncc2S1(=O)=O,0
10,Cl.Cl.Cl.N#Cc1ccc(CCNc2nccc(-c3cccc(CN4CCNCC4)c3)n2)cc1 [GSK2137462],0
11,Cn1cncc1C(=O)NC1CCN(c2ccnc(Nc3ccc(F)cc3)n2)C1 (centres unmarked) [GSK1379717],0
12,CS(=O)(=O)CCNCc1nc(-c2ccc3ncnc(Nc4ccc5c(cnn5Cc5ccccc5)c4)c3c2)cs1.Cl.Cl [GW569716],53
13,Cc1cnc(N)c(/C=C/c2cncc(C(=O)NCCc3ccc(Cl)cc3Cl)c2)c1.Cl [GSK190937],25
14,CNCc1ccc2nc(NC(=O)c3ccc(C(C)(C)C)cc3)cn2c1,27
15,CNc1cc(-c2ccc3c(N)n[nH]c3c2)nc(N)n1 [GSK2224810],29
16,CNc1nc(-c2ccc3c(N)n[nH]c3c2)cc(N2C[C@@H](C(=O)Nc3ccccc3)CC[C@H]2C)n1 [GSK2298859],11
17,COc1ccc(Nc2nccc(N3CCC(NC(=O)c4cc5ccccc5s4)C3)n2)cc1 (centres unmarked) [GSK1379738],28
18,COc1ccc(CSc2nnc(-c3ccc4nccn4c3)o2)cc1C(F)(F)F,0

# Test system: T2, DMPK2
# T2 construct: gene CDC42BPG
# Conditions: concentration: 1 μM, replicates: in singlicate; n = 1
row,SMILES,%Inh [%]
1,COc1cc2ncnc(Nc3cccc(Br)c3)c2cc1OC.Cl [GI230329],5
2,CS(=O)(=O)CCNCc1nc(-c2ccc3ncnc(Nc4ccc(OCc5ccccc5)c(Cl)c4)c3c2)cs1.Cl [GW582764],0
3,COc1ccc2cc(-c3nc(-c4ccccc4C(C)C)[nH]c3-c3ccncc3)ccc2c1 [SB-660566],0
4,COc1ccc(Nc2nccc(N3CCC(NC(=O)C(C)c4ccc(Cl)cc4)CC3)n2)cc1 (centres unmarked) [GSK1379812],6
5,Cc1ccccc1-c1cc(-c2c[nH]nc2-c2ccccn2)ccn1 [GW680061],0
6,CC[C@@H]1CO[C@H](C(=O)Nc2ccccc2)CN1c1cc(-c2ccc3c(N)n[nH]c3c2)nc(NC)n1 [GSK2376236],5
7,O=C1NC(=O)C(c2ccc(Cl)cc2)=C1Nc1cccc(Cl)c1 [SB-317651],0
8,Cc1c(Cn2c3ccccc3n3c(=O)cc(N4CCOCC4)nc23)cccc1C(F)(F)F [GSK2306394],0
9,Cc1ccc(NC(=O)Nc2ccccc2F)cc1-c1ccc(C(=O)Nc2ccncc2)cc1 [GSK1398477],16
10,O=c1cc(N2CCOCC2)nc2n(Cc3cccc(Cl)c3Cl)c3ccccc3n12 [GSK2299009],24
11,CC(=O)c1c(C)c2cnc(Nc3ccn(C)n3)nc2n(C2CCCC2)c1=O,1
12,COc1cccc(CNC(=O)NC2CCN(c3ccnc(Nc4ccc(F)cc4)n3)C2)c1 (centres unmarked) [GSK1379723],0
13,CC(=O)c1c(C)c2cnc(Nc3ccc(N4CCNCC4)cn3)nc2n(C2CCCC2)c1=O,96
14,COc1cccc(C2=C(Nc3cc(Cl)c(O)c(Cl)c3)C(=O)NC2=O)c1 [SB-390767],0
15,Cc1ccccc1Cn1ccn2c(=O)cc(N3CCOCC3)nc12 [GSK2269905],0
16,Fc1ccc(-c2nn3cccc(F)c3c2-c2ccncc2)cc1 [GW475620],81
17,Cc1nccc(-c2c(-c3ccc(F)cc3)ncn2CCCN2CCOCC2)n1.Cl [SB-282975],9
18,Cc1cccc2c(-c3ccncn3)c(-c3ccc(F)cc3)nn12 [GW515532],24
19,COc1ccc(Nc2nccc(NCCNC(=O)Nc3cc(C)ccc3C)n2)cc1 [GSK1379899],0

row,SMILES,%Inh [%]
1,Nc1nccc(-c2c(-c3ccc(F)cc3)ncn2C2CCN(Cc3ccccc3)CC2)n1 [SB-219980],52
2,CS(=O)(=O)Cc1ccc(Nc2nccc(-c3c(-c4cccc(NC(=O)C5CCCCC5)c4)nn4ncccc34)n2)cc1 [GSK350559],35
3,Cc1ccc(NC(=O)Nc2ccc(Cl)c(C(F)(F)F)c2)cc1-c1ccc(C(=O)Nc2ccncc2)cc1 [GSK1398470],12
4,O=c1cc(N2CCOCC2)nc2n(Cc3ccccc3F)ccn12 [GSK2297428],0
5,O=C(Nc1n[nH]c2nc(-c3ccco3)c(Br)cc12)C1CCN(Cc2ccccc2)C1.O=C(O)[C@H](O)[C@@H](O)C(=O)O (centres unmarked) [SB-742034],0
6,CCn1c(-c2c(N)noc2C)nc2cnccc21 [SB-737856],99.8
7,Cn1cnc2c(N)ncnc21 [SKF-97623],0
8,O=C(Nc1n[nH]c2cc(-c3ccsc3)ccc12)C1CC1 [SB-732932],0
9,CN1c2ccc(-c3ccc(C(N)=O)cc3)cc2-c2[nH]ncc2S1(=O)=O,0
10,Cl.Cl.Cl.N#Cc1ccc(CCNc2nccc(-c3cccc(CN4CCNCC4)c3)n2)cc1 [GSK2137462],41
11,Cn1cncc1C(=O)NC1CCN(c2ccnc(Nc3ccc(F)cc3)n2)C1 (centres unmarked) [GSK1379717],0
12,CS(=O)(=O)CCNCc1nc(-c2ccc3ncnc(Nc4ccc5c(cnn5Cc5ccccc5)c4)c3c2)cs1.Cl.Cl [GW569716],0
13,Cc1cnc(N)c(/C=C/c2cncc(C(=O)NCCc3ccc(Cl)cc3Cl)c2)c1.Cl [GSK190937],3
14,CNCc1ccc2nc(NC(=O)c3ccc(C(C)(C)C)cc3)cn2c1,0
15,CNc1cc(-c2ccc3c(N)n[nH]c3c2)nc(N)n1 [GSK2224810],10
16,CNc1nc(-c2ccc3c(N)n[nH]c3c2)cc(N2C[C@@H](C(=O)Nc3ccccc3)CC[C@H]2C)n1 [GSK2298859],13
17,COc1ccc(Nc2nccc(N3CCC(NC(=O)c4cc5ccccc5s4)C3)n2)cc1 (centres unmarked) [GSK1379738],7
18,COc1ccc(CSc2nnc(-c3ccc4nccn4c3)o2)cc1C(F)(F)F,2

# — paper PMC5540273 (PLoS ONE, 2017)
